# Assay outcomes (PubChem)
# This is a sample that favours compounds with a hit; in the whole collection about 21% have one here.
# D3 ag: qHTS of D3 Dopamine Receptor Agonist: qHTS. D3R DiscoveRx beta-arrestin cells, luminescence, 90 min. D(3) dopamine receptor (Homo sapiens), P35462. 410,000 tested, 0.58% active. max activation, %; in the data active = max activation above about 30%; also: 0% is about no effect
# Target sequence (P35462 whole entry, looked up): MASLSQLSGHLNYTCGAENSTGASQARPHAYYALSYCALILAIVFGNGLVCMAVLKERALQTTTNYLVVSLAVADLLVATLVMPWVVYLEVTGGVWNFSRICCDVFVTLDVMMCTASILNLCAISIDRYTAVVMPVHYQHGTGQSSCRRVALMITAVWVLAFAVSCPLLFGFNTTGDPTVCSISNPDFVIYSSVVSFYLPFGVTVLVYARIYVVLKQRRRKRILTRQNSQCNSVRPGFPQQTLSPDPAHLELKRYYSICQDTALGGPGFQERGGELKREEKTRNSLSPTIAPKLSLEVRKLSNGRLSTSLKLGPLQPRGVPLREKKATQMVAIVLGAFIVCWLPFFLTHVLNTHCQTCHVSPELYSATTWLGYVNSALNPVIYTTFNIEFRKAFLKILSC
#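 Cells at 1500/well, incubated overnight, then treated with pinned compounds (dopamine as control) for 90 min at 37 degrees C. DiscoveRx reagent added for 30 - 60 minutes at room temperature; luminescence read.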
# TDP1 cell noCPT: qHTS for Inhibitors of human tyrosyl-DNA phosphodiesterase 1 (TDP1): qHTS in cells in absence of CPT; DT40 Tdp1-/- hTDP1 cells, no CPT, ATP luminescence, 48 h; 420,000 tested, 15% active; Potency, µM (doses to about 46.2 µM), for the others: at the top dose activity change, negative = growth inhibition, actives largely listed as inhibitors; also: potency is read from the fitted curve at half-maximal effect; % is scaled to controls: 0 for no effect and ±100 for the full control effect; nearly all actives have a fitted effect of over 55% in size
#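 Seeded 400 DT40-hTDP1 cells/well (vehicle DMSO, no 20 nM CPT); pinned compounds; ≥48 hr at 37 °C; CellTiter-Glo luminescence as viability measure.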
# IL-1B inflam inh: qHTS for Inhibitors of Inflammasome Signaling: IL-1-beta AlphaLISA Primary Screen; THP-1 LPS/ATP IL-1B secretion, AlphaLISA, 16 h; active compounds read low; activity change, % at 57.5 µM; 360,000 tested, 4.7% active; in the data active = activity change below about -50%; inconclusive = mostly about -30% to -49%; also: % is scaled to controls: 0 for no effect and ±100 for the full control effect
#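 Secreted IL-1B measured by AlphaLISA bead assay after 16 h compound exposure of THP-1 cells; compounds (final up to 57.5 uM) added 1 h before LPS (250 ng/mL) and ATP (1.25 mM) stimulation; lower signal means less secretion.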
# ClpP mod: qHTS Assay for Activators of ClpP. ATP-dependent Clp protease proteolytic subunit (Bacillus subtilis (strain 168)), P80244. purified B. subtilis ClpP, FRET peptide cleavage, 20 min. Potency, µM (doses to about 57.5 µM), for inactives: at the highest dose activity change, negative = active. 340,000 tested, 1.9% active. AID 651965, 2013; active = well fitted falling curve with a large enough effect; inconclusive = small, poorly fitted or top-dose-only effect; inactive = no such curve, though single readings can be large or run the other way; also: potency is read from the fitted curve at half-maximal effect; the source files actives as falling curves though it sought activators and does not explain the sign; nearly all actives have a fitted effect of over 65% in size
# Target sequence (P80244 whole entry, looked up): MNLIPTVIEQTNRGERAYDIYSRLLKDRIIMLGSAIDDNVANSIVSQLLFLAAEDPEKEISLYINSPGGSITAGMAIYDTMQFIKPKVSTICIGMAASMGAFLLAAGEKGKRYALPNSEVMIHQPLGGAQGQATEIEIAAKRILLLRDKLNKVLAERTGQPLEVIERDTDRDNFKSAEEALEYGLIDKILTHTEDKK
#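 Purified B. subtilis ClpP, 10 microg/mL final in Tris/HCl pH8 with KCl, BSA, glycerol and Tween-20, cleaved an Abz/nitrotyrosine-quenched decapeptide. Fluorescence (ex 320, em 430) was read at 0 and 20 min at room temperature. Delta was normalized to 5.8 microM ADEP and DMSO/no-enzyme controls.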
# TDP1 cell CPT: qHTS for Inhibitors of human tyrosyl-DNA phosphodiesterase 1 (TDP1): qHTS in cells in presence of CPT. AID 686979, 2013. chicken DT40 Tdp1-/-;hTDP1 cells + 20 nM CPT, ATP luminescence, 48 h. 420,000 tested, 12% active. Potency, µM (doses to about 46.2 µM), for inactives: at the top dose activity change, negative = growth inhibition, hits mostly inhibitors; also: potency is read from the fitted curve at half-maximal effect; % is scaled to controls: 0 for no effect and ±100 for the full control effect; nearly all actives have a fitted effect of over 55% in size
#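 Chicken DT40 Tdp1-/- cells complemented with human TDP1, 400 cells/well, exposed to compounds plus 20 nM camptothecin for at least 48 h at 37 C; viability read as ATP content by CellTiter-Glo luminescence.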
# DRD3 antagonist: qHTS of D3 Dopamine Receptor Antagonist: qHTS; D(3) dopamine receptor (Homo sapiens), P35462; D3R cells, DiscoveRx beta-arrestin luminescence, antagonist mode; active compounds read low; max response, negative = inhibition, %; 360,000 tested, 2.5% active; in the data active = max response below about -50%; inconclusive = no clear call, values can overlap the other calls; also: % is scaled to controls: 0 for no effect and ±100 for the full control effect
#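 Cells expressing the human receptor were seeded at 1500 cells/well, incubated overnight at 37 degrees C in 5% CO2, then exposed to library compounds with dopamine controls for 90 minutes at 37 degrees C before luminescent detection.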
# Starred values were filed as active, the others as inactive; ? = inconclusive; nt = not tested or not shown. Unless noted, calls follow the shape of the dose curve; as a rule, active = well fitted inhibition curve with a large enough effect; inconclusive = small, poorly fitted or top-dose-only effect; inactive = flat fitted curve, though single readings scatter.
SMILES,D3 ag,TDP1 cell noCPT,IL-1B inflam inh,ClpP mod,TDP1 cell CPT,DRD3 antagonist
Cc1oc2ccc(O)c(CN3CCCC(C)C3)c2c1C(=O)Nc1ccccc1 (stereo not drawn),7,16µM*,nt,-1%,10µM*,nt
COc1cccc(/C=N/NC(=O)CNC(=O)c2ccc3c(c2)OCCO3)c1O,3,?,48,-3%,16µM*,0
O=C1/C(=C/c2ccncc2)SC(=S)N1C1CCS(=O)(=O)C1 (stereo not drawn),-4,8.2µM*,-92*,-1%,5.8µM*,-14
CCCCNC(=O)NNC(=O)C1CC1(c1ccccc1)c1ccccc1 (stereo not drawn),0,4%,12,0%,-6%,1
COc1cc(/C=N/NC(=O)c2ccoc2C)cc(OC)c1O,3,9%,-13,-7%,0%,12
CSc1nnc(CSCc2ccc(Cl)cc2Cl)n1-c1ccccc1,4,20µM*,-16,1%,?,13
CCOc1cc2[nH]c(=S)n(Cc3ccc(C(=O)NCCCN(CC)CC)cc3)c(=O)c2cc1OCC,-13,?,57,nt,?,-8
CCc1ccc(C2CC(c3cccc(Cl)c3)n3nc(N)nc3N2)cc1 (stereo not drawn),-7,15µM*,nt,1%,15µM*,?
Cc1cccc(-n2c(SCc3cc(=O)n4ccsc4n3)nc3ccccc3c2=O)c1,12,15µM*,-3,-1%,?,50
CCc1ccc(NC(=O)C2CCCN(S(=O)(=O)c3ccc(F)cc3)C2)cc1 (stereo not drawn),2,7.3µM*,nt,1%,8.2µM*,nt
CCN(C(=O)CSc1nnc(Nc2ccccc2C)s1)C1CCS(=O)(=O)C1 (stereo not drawn),-6,-28%,-3,28µM*,-9%,4
CN(C)c1ccc(S(=O)(=O)N2CCCCC2)cc1NC(=O)CN1C(=O)NC2(CCCC2)C1=O,-2,7%,-18,nt,-2%,-3
CCOc1ccc(-n2cc(-c3ccccc3)c3c(N4CCN(c5ccccc5OC)CC4)ncnc32)cc1,1,16µM*,nt,?,12µM*,nt
O=C1NC(c2ccccc2)Nc2c1sc(=S)n2-c1ccccc1 (stereo not drawn),1,6.5µM*,15,nt,-12%,1
Cc1ccc(S(=O)(=O)NCCC(=O)Nc2cc(S(=O)(=O)N(C)C)ccc2C)cc1C,-10,16µM*,25,nt,-17%,3
CN(CCO)C(=O)c1cn(C2CCN(Cc3ccc(C(F)(F)F)cc3)CC2)nn1,nt,-14%,nt,nt,-14%,nt
Cc1cc(NC(=O)c2ccc(F)cc2)n(-c2ccccn2)n1,-9,?,-68*,1%,?,20
CCN(N=O)c1ccc(C=C2C=Cc3ccccc32)cc1,-5,-26%,-66*,1%,-5%,-7
Cc1noc(C)c1C(=O)N1CCCC(N2CCN(c3cccc(C(F)(F)F)c3)CC2)C1 (stereo not drawn),8,-20%,16,1%,-17%,1
CC[C@@H]1Cc2[nH][nH]c(=O)c2[C@@H](c2ccc(Cl)cc2)O1,0,-27%,10,-2%,-22%,-7
COc1ccccc1S(=O)Cc1ccc(C(=O)NCc2ccccc2Cl)o1 (stereo not drawn),-12,?,-26,-1%,16µM*,-23
Cc1cc(C)cc(Nc2nc(-c3ccc(S(=O)(=O)N4CCCC4)cc3)cs2)c1,-3,7.3µM*,?,4%,8.2µM*,5
COc1ccc2[nH]c3c(c2c1)CCN1C(=O)N([C@@H](C)C(=O)NC2CCN(Cc4ccccc4)CC2)C(=O)[C@]31C,-21,16µM*,-22,-2%,16µM*,11
CCCCc1nc2sc3c(=O)n(N)cnc3c2c2c1CCCC2,2,?,8,0%,-25%,-8
O=[N+]([O-])c1c(NCc2ccco2)ncnc1NCc1ccco1,1,-4%,-19,nt,-4%,12
SMILES,D3 ag,TDP1 cell noCPT,IL-1B inflam inh,ClpP mod,TDP1 cell CPT,DRD3 antagonist
Cc1ccc(S(=O)(=O)c2cnc(SCC(=O)Nc3ccc4c(c3)OCCO4)[nH]c2=O)cc1Cl,9,nt,nt,1%,nt,nt
CO/N=C(\C(=O)N[C@@H]1C(=O)N2C(C(=O)O)=C(CSc3nc(=O)c(O)nn3C)CS[C@H]12)c1csc(N)n1,-11,-27%,nt,nt,0%,nt
CCOC(=O)c1oc2ccccc2c1COC(=O)CNC(=O)c1cccc(C)c1,5,5%,0,-20%,1%,5
CC(C)OCCCNC(=O)CCCC(=O)Nc1ccc(OCCc2ccccc2)cc1,-11,-9%,15,2%,-14%,-10
COC(=O)CSc1ncnc2c1sc1nc3c(cc12)COC(C)(C)C3,-7,?,-8,nt,-18%,-14
COc1ccc(C2(C)CC(=O)NC2=O)cc1 (stereo not drawn),3,23%,6,nt,-11%,-3
NNc1nc(N)c2c(n1)-c1ccccc1CC21CCCC1,-22,16µM*,-9,nt,10µM*,-52*
CCC(O)CNC(=O)c1cnn(-c2ncc3c(n2)-c2ccc(OC)cc2CC3)c1C1CC1 (stereo not drawn),nt,-24%,nt,nt,-1%,nt
Cc1ccc(C(=O)O)cc1-n1c(=O)n(Cc2ccccc2)c(=O)c2[nH]cnc21,6,-5%,11,-2%,0%,12
O=C(/C=C/c1ccccc1Cl)N1CCC(c2nc3ccccc3o2)CC1,12,21µM*,nt,-2%,?,nt
CCS(=O)(=O)c1nc(S(=O)(=O)c2ccc(C)cc2)c(N2CCC(C)CC2)s1,0,?,9,0%,?,-9
N#C/C(=C(/O)C(Cl)c1ccccc1)c1nc2ccccc2s1 (stereo not drawn),0,13µM*,-5,21%,6.5µM*,?
O=C(NC(=S)Nc1cccc(O)c1)c1ccco1,-8,-22%,-5,-1%,-2%,?
COc1ccc(-c2cc(C(F)(F)F)nc(NC3CCCC3)n2)cc1OC,6,?,50,35µM*,?,11
COc1ccccc1N1CCN(C(=O)c2sc3nc4n(c(=O)c3c2C)CCC4)CC1,1,7%,-3,-2%,1%,-3
